# The sample as a whole holds a higher share of hits than the screen did.
# ROC1-CUL1 inh: inhibitors of human ROC1-CUL1 ubiquitin ligase activity; in vitro K48 di-Ub FRET, acceptor:donor ratio, 45 min; inhibition, % at 10 µM; 140,000 compounds, 0.6% hits; AID 1347404, 2020; in the data active means inhibition above about 25%
# Target sequence (P62877 whole entry, looked up): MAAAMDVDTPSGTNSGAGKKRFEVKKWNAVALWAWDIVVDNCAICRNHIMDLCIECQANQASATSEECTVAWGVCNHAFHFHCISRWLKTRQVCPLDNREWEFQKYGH
# Target sequence (Q13616 whole entry, looked up): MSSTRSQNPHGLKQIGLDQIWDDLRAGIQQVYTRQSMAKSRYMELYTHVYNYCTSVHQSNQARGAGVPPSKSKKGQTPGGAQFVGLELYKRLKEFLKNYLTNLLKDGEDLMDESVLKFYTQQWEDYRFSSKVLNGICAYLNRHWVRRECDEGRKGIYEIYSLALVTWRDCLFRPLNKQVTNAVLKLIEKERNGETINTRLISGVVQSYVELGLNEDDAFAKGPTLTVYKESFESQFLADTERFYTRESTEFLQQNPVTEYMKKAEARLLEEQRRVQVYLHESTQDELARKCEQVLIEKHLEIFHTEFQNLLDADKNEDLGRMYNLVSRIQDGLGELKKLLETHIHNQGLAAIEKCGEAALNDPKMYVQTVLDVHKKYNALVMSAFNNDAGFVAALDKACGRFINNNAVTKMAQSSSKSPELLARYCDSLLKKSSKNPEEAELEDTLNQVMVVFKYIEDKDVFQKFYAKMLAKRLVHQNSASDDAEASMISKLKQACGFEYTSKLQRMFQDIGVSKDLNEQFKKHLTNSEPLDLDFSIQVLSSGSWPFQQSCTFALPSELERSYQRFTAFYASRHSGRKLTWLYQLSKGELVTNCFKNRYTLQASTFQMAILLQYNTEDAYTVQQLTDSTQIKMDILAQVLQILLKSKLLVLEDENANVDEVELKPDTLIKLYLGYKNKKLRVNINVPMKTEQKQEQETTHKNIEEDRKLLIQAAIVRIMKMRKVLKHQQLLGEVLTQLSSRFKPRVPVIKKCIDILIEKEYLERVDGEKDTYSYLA
# Starred values were filed as active, the others as inactive.
SMILES,ROC1-CUL1 inh
CCOc1cc(/C=c2\sc3n(c2=O)C(c2ccccc2Cl)C2=C(N=3)c3ccccc3CC2)ccc1OCc1ccccc1C#N (stereo unspecified),-12
Cc1ccc(-c2nnc(-c3nnn(-c4ccc(F)cc4)c3C)o2)cc1,0
COc1cc(/C=C2\C(=O)N(c3ccc(Cl)cc3)N=C2C(F)(F)F)ccc1OC(=O)c1ccco1,-3
O=C1NN(c2cccc(Cl)c2)C(=O)/C1=C/c1cccs1,12
CCC1c2c(ccc3ccccc23)OC(=O)C1C(=O)Nc1ccc(C)cc1 (stereo unspecified),-6
CC1=NC(=S)NC(c2ccc(Cl)cc2)C1C(N)=O (stereo unspecified),-3
CCc1nn2c(N)c(C=C3C=C(Cl)C(=O)C(Cl)=C3)c(=O)nc2s1,7
O=C(COc1ccc(Br)cc1/C=C1/C(=O)ON=C1c1ccccc1)Nc1ccccc1,43*
O=C(O)c1ccccc1SC1C(=O)Oc2ccccc2C1=O (stereo unspecified),46*
COc1ccc(/C=C2\C(=O)NN(c3ccc(Br)cc3)C2=O)cc1Br,20
CCOC(=O)c1c(C)sc(-c2c(-c3ccc(OC)c(F)c3)[nH]c3[nH]c(=O)[nH]c(=O)c23)c1O,4
Cn1nccc1C(=O)n1cnc2ccccc21,-9
Cc1ccc2oc(-c3ccc(O)cc3)nc2c1,2
Cc1c(CC(=O)NCc2ccon2)c2c(n1CC1CCCO1)CCCC2=O (stereo unspecified),-1
O=C(/C=C/c1ccc(Cl)c(Cl)c1)NCCC1=CCCCC1,7
CCOc1ccccc1NC(=S)NC(=O)c1ccc(C(C)(C)C)cc1,-7
Cc1ccccc1OCC(=O)NC(C(=O)N/N=C/c1ccc(OCc2ccccc2C#N)cc1)C(C)C (stereo unspecified),96*
CCOc1cc(/C=C2\C(=O)NC(=S)N(c3ccc(Br)cc3)C2=O)cc(Br)c1O,7
CO[C@H]1[C@H](NC(=O)Cc2cccs2)c2ccccc2C12CCN(Cc1cccc(C)c1)CC2,-6
COc1ccc(CCn2c(O)cc3nn(-c4nc5ccccc5s4)c(=O)c-3c2C)cc1,80*
c1ccc(CN2CCCC(NCc3ccc4c(c3)OCCO4)C2)nc1 (stereo unspecified),0
COCCn1c(C)cn2c3c(=O)n(Cc4ccccc4C)c(=O)n(C)c3nc12,1
O=C1NN(c2ccc(I)cc2)C(=O)/C1=C\c1ccc(-c2ccc(Br)cc2C(=O)O)o1,45*
Nc1nc(-c2cccc(Br)c2)cs1,5
Cc1cccc(N2CCN(S(=O)(=O)c3ccc(N4CCCC4=O)cc3)CC2)c1,-8
SMILES,ROC1-CUL1 inh
CCOc1cccc2c1Oc1nc(-c3ccccc3)nc(SCC(=O)Nc3ccc(F)cc3)c1C2,-10
C=CCN1C(=O)/C(=C/c2cc(Br)cc(OC)c2OC)C(=O)NC1=S,-1
CCOc1cc(/C=C2/C(=O)NN(c3ccc(I)cc3)C2=O)cc(Br)c1OC(C)=O,66*
COC(=O)c1csc([N+](=O)[O-])c1SC(C)=O,77*
CC1=NN(c2ccc(F)cc2)C(=O)C1=Cc1c(O)n(-c2ccccc2)c(=S)n(-c2ccccc2)c1=O,0
Cc1nc(N2CCC(C(=O)N3CCN(c4cnccn4)CC3)CC2)nc2ccc(C(C)C)cc12,-1
CCOc1ccc(-c2cn3c(n2)sc2cc(C(=O)NCCCN4CCCCCC4)ccc23)cc1,42*
Clc1cc2c(cc1CNC1CCCc3c1cnn3-c1ccccn1)OCO2 (stereo unspecified),12
Cc1ccccc1/C=C/C(=O)C1C=C(Br)C=CC(=O)C1=O (stereo unspecified),-2
CC(=O)Oc1cccc(/C=C2/C(=O)NN(c3ccc(F)cc3)C2=O)c1,20
Cc1c(Cl)cccc1NC(=O)C12CCC(C)(C(=O)C1)C2(C)C (stereo unspecified),3
CC(C)c1ccc(NC(=O)CSc2nnc(CNC(=O)c3ccc(Cl)cc3Cl)n2C)cc1,8
Cc1cn2c(nc3c2c(=O)n(CCC(C)C)c(=O)n3C)[nH]1,-1
Cc1ccc(/C=C2\CCc3ccccc3C2=O)o1,-4
Nc1nc(N)c2c(F)c(N)ccc2n1,65*
